Results published in PubChem BioAssay (Tox21).
Inconclusive results are not listed. Calls of active or inactive are those of the source. Calls come from the whole dose curve; as a rule, active = well fitted curve in the direction sought with a large enough effect in the repeat runs; inconclusive = weak or mixed curves; inactive = no such curve, though single readings can be large; an effect the other way counts as inactive or inconclusive.

Key:
[1] = A CellTox Green Cytotoxicity Assay to monitor cytotoxicity in HEK293 cells - 32 hour (AID 1224881); note: nearly all actives have a fitted effect of over 40% in size; note: potency is the fitted concentration of half-maximal effect
Outline: (§1)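 HEK293 cells, 600/well, were preincubated 5 hours and then exposed to compounds at 37 C for up to 40 hours. A cell-impermeant cyanine dye staining dead-cell DNA was read by fluorescence at 0, 8, 16, 24, 32 and 40 h time points.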

[2] = A CellTox Green Cytotoxicity Assay to monitor cytotoxicity in HepG2 cells - 0 hour (AID 1224882); note: nearly all actives have a fitted effect of over 35% in size
Outline: (§2)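 HepG2 cells, 600/well, preincubated 5 h with CellTox Green dye, then exposed to Tox21 compounds in DMSO at 37 C for up to 40 h. Dead-cell DNA fluorescence read at the indicated time point.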

[3] = A CellTox Green Cytotoxicity Assay to monitor cytotoxicity in HepG2 cells - 32 hour (AID 1224883); note: nearly all actives have a fitted effect of over 50% in size; note: potency is the fitted concentration of half-maximal effect
Outline: as §2

[4] = A CellTox Green Cytotoxicity Assay to monitor cytotoxicity in HEK293 cells - 8 hour (AID 1224884); note: nearly all actives have a fitted effect of over 35% in size
Outline: as §1

[5] = qHTS RealTime-Glo MT Cell Viability Assay in HepG2 cells - 16 hour (AID 1224885); note: nearly all actives have a fitted effect of over 50% in size; note: potency is the fitted concentration of half-maximal effect
Outline: (§3)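 Luminescence read-out: viable HepG2 cells reduce a prosubstrate to a NanoLuc substrate, giving a signal proportional to live cell number. Reads taken at 0, 8, 16, 24, 32 and 40 h of compound exposure at 37 C.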

[6] = qHTS RealTime-Glo MT Cell Viability Assay in HEK293 cells - 24 hour (AID 1224886); note: nearly all actives have a fitted effect of over 50% in size; note: potency is the fitted concentration of half-maximal effect; for activity change, negative = cytotoxicity: top concentration of the series differs between compounds
Outline: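 Nonlytic real-time viability readout: viable cells convert prosubstrate to NanoLuc substrate, giving luminescence proportional to live cell number. HEK293, 600 cells/well, compound added after 5 h, continuous culture at 37 C.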

[7] = qHTS RealTime-Glo MT Cell Viability Assay in HEK293 cells - 8 hour (AID 1224887); note: nearly all actives have a fitted effect of over 50% in size; note: potency is the fitted concentration of half-maximal effect; for activity change, negative = cytotoxicity: top concentration of the series differs between compounds
Outline: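 600 cells/well were plated with the nonlytic NanoLuc/prosubstrate reagent, pre-incubated 5 h, then given 23 nL of compound in DMSO. Incubation at 37 C for 40 h, with luminescence from viable-cell-reduced substrate read repeatedly from 0 h.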

[8] = A CellTox Green Cytotoxicity Assay to monitor cytotoxicity in HEK293 cells - 16 hour (AID 1224888); note: nearly all actives have a fitted effect of over 35% in size; note: potency is the fitted concentration of half-maximal effect
Outline: as §1

[9] = qHTS RealTime-Glo MT Cell Viability Assay in HepG2 cells - 0 hour (AID 1224889); note: nearly all actives have a fitted effect of over 50% in size
Outline: as §3

[10] = A CellTox Green Cytotoxicity Assay to monitor cytotoxicity in HepG2 cells - 8 hour (AID 1224890); note: nearly all actives have a fitted effect of over 45% in size; note: potency is the fitted concentration of half-maximal effect
Outline: as §2
% is set by controls: 0 for no effect and ±100 for the full control effect.

C=C(C)C(=O)OC(C)C
inactive: Potency [1] | Potency [2] | Potency [3] | Potency [4] | Potency [5] | Potency [6] | Potency [7] | Potency [8] | Potency [9] | Potency [10]

NC(=S)N/N=C/c1cccnc1
inactive: Potency [1] | Potency [2] | Potency [3] | Potency [4] | Potency [5] | Potency [6] | Potency [7] | Potency [8] | Potency [9] | Potency [10]

COc1ccc2[nH]c(S(=O)Cc3ncc(C)c(OC)c3C)nc2n1 (configuration not stated)
inactive: Potency [1] | Potency [2] | Potency [3] | Potency [4] | Potency [5] | Potency [6] | Potency [7] | Potency [8] | Potency [9] | Potency [10]

CC1(C)[C@H]2CC[C@]1(C)[C@H](O)C2
inactive: Potency [1] | Potency [2] | Potency [3] | Potency [4] | Potency [5] | Potency [6] | Potency [7] | Potency [8] | Potency [9] | Potency [10]

CCCCCCCCCCCCC(=O)O
inactive: Potency [1] | Potency [2] | Potency [3] | Potency [4] | Potency [5] | Potency [6] | Potency [7] | Potency [8] | Potency [9] | Potency [10]

CCOC(=O)CC(C)C
inactive: Potency [1] | Potency [2] | Potency [3] | Potency [4] | Potency [5] | Potency [6] | Potency [7] | Potency [8] | Potency [9] | Potency [10]

NCCCN(CCO)CCO
inactive: Potency [1] | Potency [2] | Potency [3] | Potency [4] | Potency [5] | Potency [6] | Potency [7] | Potency [8] | Potency [9] | Potency [10]

CN1CCC(=C2c3ccccc3CCc3sccc32)CC1
inactive: Potency [1] | Potency [2] | Potency [4] | Potency [5] | Potency [6] | Potency [7] | Potency [8] | Potency [9] | Potency [10]
active: Potency [3] 23.9 µM

CC(=O)c1ccc2c(c1)[C@H](NC(=O)c1ccc(F)cc1)[C@@H](O)C(C)(C)O2
inactive: Potency [1] | Potency [2] | Potency [3] | Potency [4] | Potency [5] | Potency [6] | Potency [7] | Potency [8] | Potency [9] | Potency [10]

CC(=O)Nc1ccc(/C=N/NC(N)=S)cc1
inactive: Potency [1] | Potency [2] | Potency [3] | Potency [5] | Potency [6] | Potency [7] | Potency [8] | Potency [9] | Potency [10]

C1CCC2OC2C1 (configuration not stated)
inactive: Potency [1] | Potency [2] | Potency [3] | Potency [5] | Potency [6] | Potency [7] | Potency [8] | Potency [9]

OCC1CC2CC1C1CCC(CO)C21 (configuration not stated)
inactive: Potency [1] | Potency [2] | Potency [3] | Potency [5] | Potency [6] | Potency [7] | Potency [8] | Potency [9] | Potency [10]

CC(O)C1CCCCC1 (configuration not stated)
inactive: Potency [1] | Potency [2] | Potency [3] | Potency [5] | Potency [6] | Potency [8] | Potency [9]

Cc1cc(C)c(S(=O)(=O)O)cc1N=Nc1cc(S(=O)(=O)O)c2ccccc2c1O
inactive: Potency [1] | Potency [2] | Potency [3] | Potency [4] | Potency [5] | Potency [8] | Potency [9]

Cc1occc1S
inactive: Potency [1] | Potency [2] | Potency [3] | Potency [5] | Potency [6] | Potency [7] | Potency [8] | Potency [9] | Potency [10]

O=C(c1ccccc1)c1ccc2n1CCC2C(=O)O (configuration not stated)
inactive: Potency [1] | Potency [2] | Potency [3] | Potency [5] | Potency [6] | Potency [7] | Potency [8] | Potency [9]

COc1ccccc1OC(=O)Oc1ccccc1OC
inactive: Potency [1] | Potency [2] | Potency [3] | Potency [5] | Potency [6] | Potency [8] | Potency [9] | Potency [10]

COC(=O)CSc1cc(N=c2sc(=O)n3n2CCCC3)c(F)cc1Cl
inactive: Potency [1] | Potency [2] | Potency [3] | Potency [5] | Potency [6] | Potency [7] | Potency [9] | Potency [10]

O=C1CCCCCO1
inactive: Potency [1] | Potency [2] | Potency [3] | Potency [5] | Potency [6] | Potency [7] | Potency [8] | Potency [9]

O=C(O)C(c1ccc(Cl)cc1)c1ccc(Cl)cc1
inactive: Potency [1] | Potency [2] | Potency [3] | Potency [5] | Potency [6] | Potency [7] | Potency [8] | Potency [9] | Potency [10]

Cc1cc(O)ccc1N
inactive: Potency [2] | Potency [3] | Potency [5] | Potency [8] | Potency [9] | Potency [10]
active: Potency [1] 34.9 µM | Potency [6] 55.3 µM | Potency [7] 43.9 µM

CCCC(=O)OCC
inactive: Potency [1] | Potency [2] | Potency [3] | Potency [5] | Potency [6] | Potency [7] | Potency [8] | Potency [9] | Potency [10]

NC(N)=NN=C(/C=C/c1ccc([N+](=O)[O-])o1)/C=C/c1ccc([N+](=O)[O-])o1
active: Potency [1] 8.49 µM | Potency [3] 2.39 µM | Potency [5] 2.13 µM | Potency [7] 6.01 µM | Potency [8] 9.52 µM | Potency [10] 9.52 µM
inactive: Potency [2] | Potency [9]

CCCCCCCCCCCCCCCCCBr
inactive: cytotoxicity increase [1] -9.33% [at 15.8 µM] | cytotoxicity [2] -6.85% [at 15.8 µM] | cytotoxicity increase [3] -10.1% [at 15.8 µM] | activity change, negative = cytotoxic [5] -3.91% [at 15.8 µM] | activity change, negative = cytotoxicity [6] -0.166% [at 15.8 µM] | activity change, negative = cytotoxicity [7] 2.84% [at 15.8 µM] | activity change [8] -5.91% [at 15.8 µM, active compounds read high] | activity change, negative = cytotoxicity [9] -6.2% [at 15.8 µM] | cytotoxicity increase [10] -11.1% [at 15.8 µM]

CCCCCCCCCCCCCCCC(=O)OC/C=C(C)/C=C/C=C(C)/C=C/C1=C(C)CCCC1(C)C
inactive: Potency [1] | Potency [2] | Potency [3] | Potency [5] | Potency [6] | Potency [8] | Potency [9]
